# Measurements as given in the supplement of paper PMC4466140.
# Legend:
# Test in all cases: SPOT peptide array binding signal intensity (averaged, normalized) (arbitrary units (background-subtracted, floor 0; scale differs between SH3 domains)); higher = stronger binding of the SH3 domain to the peptide
# AgAbp1 = target: AgAbp1
# How it was run: (§1)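 To measure binding, SH3 domains from four yeast species were fused to GST, expressed in E. coli BL21(DE3) and purified on glutathione Sepharose. Each domain was incubated at 10 μg/ml overnight at 4°C on cellulose membranes with synthetic 15-mer peptides whose cysteines were replaced by serines. Anti-GST antibody, an HRP anti-mouse secondary and luminol were used for detection, and images were quantified with Genespotter. Reported binding signal is normalized, background-subtracted spot intensity averaged over replicates, in arbitrary units that differ between domains.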
# AgBbc1 = target: AgBbc1
# How it was run: as §1
# AgBem1-D1 = target: AgBem1-D1
# How it was run: as §1
# AgBzz1-D1 = target: AgBzz1-D1
# How it was run: as §1
# AgBzz1-D2 = target: AgBzz1-D2
# How it was run: as §1
# AgCyk3 = target: AgCyk3
# How it was run: as §1
# AgFus1 = target: AgFus1
# How it was run: as §1
# AgHof1 = target: AgHof1
# How it was run: as §1
# AgHse1 = target: AgHse1
# How it was run: as §1
# AgLsb1 = target: AgLsb1
# How it was run: as §1
# AgLsb4 = target: AgLsb4
# How it was run: as §1
# AgMyo5 = target: AgMyo5
# How it was run: as §1
# AgNbp2 = target: AgNbp2
# How it was run: as §1
# AgRvs167 = target: AgRvs167
# How it was run: as §1
# AgSho1 = target: AgSho1
# How it was run: as §1
# AgSla1-D1-D2 = target: AgSla1-D1-D2
# How it was run: as §1
# AgSla1-D3 = target: AgSla1-D3
# How it was run: as §1
# CaAbp1-D1 = target: CaAbp1-D1
# How it was run: as §1
# CaAbp1-D2 = target: CaAbp1-D2
# How it was run: as §1
# CaBbc1 = target: CaBbc1
# How it was run: as §1
# CaBem1-D1 = target: CaBem1-D1
# How it was run: as §1
# CaBzz1-D1 = target: CaBzz1-D1
# How it was run: as §1
# CaBzz1-D2 = target: CaBzz1-D2
# How it was run: as §1
# CaCyk3 = target: CaCyk3
# How it was run: as §1
# CaFus1 = target: CaFus1
# How it was run: as §1
# CaHof1 = target: CaHof1
# How it was run: as §1
# CaHse1 = target: CaHse1
# How it was run: as §1
# CaLsb1 = target: CaLsb1
# How it was run: as §1
# CaLsb4 = target: CaLsb4
# How it was run: as §1
# CaMyo5 = target: CaMyo5
# How it was run: as §1
# CaNbp2 = target: CaNbp2
# How it was run: as §1
# CaRvs167 = target: CaRvs167
# How it was run: as §1
# CaRvs167-3 = target: CaRvs167-3
# How it was run: as §1
# CaSho1 = target: CaSho1
# How it was run: as §1
# CaSla1-D1-D2 = target: CaSla1-D1-D2
# How it was run: as §1
# CaSla1-D3 = target: CaSla1-D3
# How it was run: as §1
# ScAbp1 = target: ScAbp1
# How it was run: as §1
# ScBbc1 = target: ScBbc1
# How it was run: as §1
# ScBem1-D1 = target: ScBem1-D1
# How it was run: as §1
# ScBzz1-D1 = target: ScBzz1-D1
# How it was run: as §1
# ScBzz1-D2 = target: ScBzz1-D2
# How it was run: as §1
# ScCyk3 = target: ScCyk3
# How it was run: as §1
# ScFus1 = target: ScFus1
# How it was run: as §1
# ScHof1 = target: ScHof1
# How it was run: as §1
# ScHse1 = target: ScHse1
# How it was run: as §1
# ScLsb1 = target: ScLsb1
# How it was run: as §1
# ScLsb2 = target: ScLsb2
# How it was run: as §1
# ScLsb3 = target: ScLsb3
# How it was run: as §1
# ScLsb4 = target: ScLsb4
# How it was run: as §1
# ScMyo3 = target: ScMyo3
# How it was run: as §1
# ScMyo5 = target: ScMyo5
# How it was run: as §1
# ScNbp2 = target: ScNbp2
# How it was run: as §1
# ScPex13 = target: ScPex13
# How it was run: as §1
# ScRvs167 = target: ScRvs167
# How it was run: as §1
# ScSho1 = target: ScSho1
# How it was run: as §1
# ScSla1-D1-D2 = target: ScSla1-D1-D2
# How it was run: as §1
# ScSla1-D3 = target: ScSla1-D3
# How it was run: as §1
# SpAbp1-D1 = target: SpAbp1-D1
# How it was run: as §1
# SpBbc1 = target: SpBbc1
# How it was run: as §1
# SpBzz1-D1 = target: SpBzz1-D1
# How it was run: as §1
# SpBzz1-D2 = target: SpBzz1-D2
# How it was run: as §1
# SpCyk3 = target: SpCyk3
# How it was run: as §1
# SpHof1 = target: SpHof1
# How it was run: as §1
# SpHof1-2 = target: SpHof1-2
# How it was run: as §1
# SpHof1-3 = target: SpHof1-3
# How it was run: as §1
# SpHse1 = target: SpHse1
# How it was run: as §1
# SpLsb1 = target: SpLsb1
# How it was run: as §1
# SpLsb4 = target: SpLsb4
# How it was run: as §1
# SpMyo1 = target: SpMyo1
# How it was run: as §1
# SpNbp2 = target: SpNbp2
# How it was run: as §1
# SpPex13 = target: SpPex13
# How it was run: as §1
# SpRvs167 = target: SpRvs167
# How it was run: as §1
# SpSla1-D1-D2 = target: SpSla1-D1-D2
# How it was run: as §1
# SpSla1-D3 = target: SpSla1-D3
# How it was run: as §1
binder,measurement,setting,value
NQARKPFLLPATELS,SPOT peptide array binding signal intensity,AgAbp1,≤ 0
same,SPOT peptide array binding signal intensity,AgBbc1,≤ 0
same,SPOT peptide array binding signal intensity,AgBem1-D1,23.5
same,SPOT peptide array binding signal intensity,AgBzz1-D1,19
same,SPOT peptide array binding signal intensity,AgBzz1-D2,16.5
same,SPOT peptide array binding signal intensity,AgCyk3,≤ 0
same,SPOT peptide array binding signal intensity,AgFus1,≤ 0
same,SPOT peptide array binding signal intensity,AgHof1,11.8
same,SPOT peptide array binding signal intensity,AgHse1,454
same,SPOT peptide array binding signal intensity,AgLsb1,295
same,SPOT peptide array binding signal intensity,AgLsb4,≤ 0
same,SPOT peptide array binding signal intensity,AgMyo5,2
same,SPOT peptide array binding signal intensity,AgNbp2,5
same,SPOT peptide array binding signal intensity,AgRvs167,≤ 0
same,SPOT peptide array binding signal intensity,AgSho1,≤ 0
same,SPOT peptide array binding signal intensity,AgSla1-D1-D2,3
same,SPOT peptide array binding signal intensity,AgSla1-D3,0.5
same,SPOT peptide array binding signal intensity,CaAbp1-D1,225
same,SPOT peptide array binding signal intensity,CaAbp1-D2,17
same,SPOT peptide array binding signal intensity,CaBbc1,≤ 0
same,SPOT peptide array binding signal intensity,CaBem1-D1,≤ 0
same,SPOT peptide array binding signal intensity,CaBzz1-D1,≤ 0
same,SPOT peptide array binding signal intensity,CaBzz1-D2,≤ 0
same,SPOT peptide array binding signal intensity,CaCyk3,1
same,SPOT peptide array binding signal intensity,CaFus1,228
same,SPOT peptide array binding signal intensity,CaHof1,≤ 0
same,SPOT peptide array binding signal intensity,CaHse1,4.75
same,SPOT peptide array binding signal intensity,CaLsb1,0.5
same,SPOT peptide array binding signal intensity,CaLsb4,≤ 0
same,SPOT peptide array binding signal intensity,CaMyo5,3.75
same,SPOT peptide array binding signal intensity,CaNbp2,100
same,SPOT peptide array binding signal intensity,CaRvs167,0.333
same,SPOT peptide array binding signal intensity,CaRvs167-3,4.5
same,SPOT peptide array binding signal intensity,CaSho1,28.5
same,SPOT peptide array binding signal intensity,CaSla1-D1-D2,≤ 0
same,SPOT peptide array binding signal intensity,CaSla1-D3,≤ 0
same,SPOT peptide array binding signal intensity,ScAbp1,59.5
same,SPOT peptide array binding signal intensity,ScBbc1,3.75
same,SPOT peptide array binding signal intensity,ScBem1-D1,3.5
same,SPOT peptide array binding signal intensity,ScBzz1-D1,13
same,SPOT peptide array binding signal intensity,ScBzz1-D2,6.5
same,SPOT peptide array binding signal intensity,ScCyk3,8
same,SPOT peptide array binding signal intensity,ScFus1,15
same,SPOT peptide array binding signal intensity,ScHof1,0.5
same,SPOT peptide array binding signal intensity,ScHse1,1630
same,SPOT peptide array binding signal intensity,ScLsb1,23.5
same,SPOT peptide array binding signal intensity,ScLsb2,≤ 0
same,SPOT peptide array binding signal intensity,ScLsb3,≤ 0
same,SPOT peptide array binding signal intensity,ScLsb4,≤ 0
same,SPOT peptide array binding signal intensity,ScMyo3,≤ 0
same,SPOT peptide array binding signal intensity,ScMyo5,≤ 0
same,SPOT peptide array binding signal intensity,ScNbp2,≤ 0
same,SPOT peptide array binding signal intensity,ScPex13,≤ 0
same,SPOT peptide array binding signal intensity,ScRvs167,4.67
same,SPOT peptide array binding signal intensity,ScSho1,105
same,SPOT peptide array binding signal intensity,ScSla1-D1-D2,≤ 0
same,SPOT peptide array binding signal intensity,ScSla1-D3,8
same,SPOT peptide array binding signal intensity,SpAbp1-D1,34
same,SPOT peptide array binding signal intensity,SpBbc1,≤ 0
same,SPOT peptide array binding signal intensity,SpBzz1-D1,≤ 0
SRQAIPPPVPNRPGG,SPOT peptide array binding signal intensity,CaNbp2,50.5
same,SPOT peptide array binding signal intensity,CaRvs167,1340
same,SPOT peptide array binding signal intensity,CaRvs167-3,≤ 0
same,SPOT peptide array binding signal intensity,CaSho1,8
same,SPOT peptide array binding signal intensity,CaSla1-D1-D2,201
same,SPOT peptide array binding signal intensity,CaSla1-D3,0.75
same,SPOT peptide array binding signal intensity,ScAbp1,16
same,SPOT peptide array binding signal intensity,ScBbc1,802
same,SPOT peptide array binding signal intensity,ScBem1-D1,≤ 0
same,SPOT peptide array binding signal intensity,ScBzz1-D1,23
same,SPOT peptide array binding signal intensity,ScBzz1-D2,6
same,SPOT peptide array binding signal intensity,ScCyk3,1
same,SPOT peptide array binding signal intensity,ScFus1,≤ 0
same,SPOT peptide array binding signal intensity,ScHof1,10
same,SPOT peptide array binding signal intensity,ScHse1,≤ 0
same,SPOT peptide array binding signal intensity,ScLsb1,1620
same,SPOT peptide array binding signal intensity,ScLsb2,1320
same,SPOT peptide array binding signal intensity,ScLsb3,3290
same,SPOT peptide array binding signal intensity,ScLsb4,2540
same,SPOT peptide array binding signal intensity,ScMyo3,371
same,SPOT peptide array binding signal intensity,ScMyo5,220
same,SPOT peptide array binding signal intensity,ScNbp2,304
same,SPOT peptide array binding signal intensity,ScPex13,1830
same,SPOT peptide array binding signal intensity,ScRvs167,1980
same,SPOT peptide array binding signal intensity,ScSho1,32
same,SPOT peptide array binding signal intensity,ScSla1-D1-D2,695
same,SPOT peptide array binding signal intensity,ScSla1-D3,9.5
same,SPOT peptide array binding signal intensity,SpAbp1-D1,17
same,SPOT peptide array binding signal intensity,SpBbc1,723
same,SPOT peptide array binding signal intensity,SpBzz1-D1,760
same,SPOT peptide array binding signal intensity,SpBzz1-D2,59.5
same,SPOT peptide array binding signal intensity,SpCyk3,3
same,SPOT peptide array binding signal intensity,SpHof1,≤ 0
same,SPOT peptide array binding signal intensity,SpHof1-2,≤ 0
same,SPOT peptide array binding signal intensity,SpHof1-3,126
same,SPOT peptide array binding signal intensity,SpHse1,≤ 0
same,SPOT peptide array binding signal intensity,SpLsb1,1260
same,SPOT peptide array binding signal intensity,SpLsb4,4790
same,SPOT peptide array binding signal intensity,SpMyo1,120
same,SPOT peptide array binding signal intensity,SpNbp2,≤ 0
same,SPOT peptide array binding signal intensity,SpPex13,≤ 0
same,SPOT peptide array binding signal intensity,SpRvs167,2220
same,SPOT peptide array binding signal intensity,SpSla1-D1-D2,5
same,SPOT peptide array binding signal intensity,SpSla1-D3,≤ 0
